Measured values taken from the supplement of paper PMC13380429.

Assays:
[1] = tested on: Vero E6 infected with SARS-CoV-2; test: morphology score (similarity to uninfected cells); higher = more like uninfected cells; details: 24 h
[2] = tested on: Vero E6 infected with SARS-CoV-2; test: SARS-CoV-2 infection rate relative to infected DMSO; higher = more infection, active = 60 or less; details: 24 h

Row | Compound | morphology score [1] | SARS-CoV-2 infection rate [2]
1 | N#CCCCSC(=N)N [kevetrin] (10 µM) | 0.195 | 92% (inactive)
2 | CN(C)CC[C@@]1(c2ccc(Cl)cc2)Cc2ccccc2C(=O)O1 (racemic) (10 µM) | -0.1 | 106% (inactive)
3 | c1ccc(COCCCc2c[nH]cn2)cc1 [proxyfan] (10 µM) | -0.149 | 115% (inactive)
4 | C=C1c2cccc(O)c2C(=O)C2=C(O)[C@]3(O)C(=O)C(C(N)=O)=C(O)[C@@H](N(C)C)[C@@H]3[C@@H](O)[C@H]12 [methacycline] (0.833333 µM) | 0.0945 | 103% (inactive)
5 | CC1CCc2cc(F)cc3c(=O)c(C(=O)O)cn1c23 (centres undefined) [flumequine] (10 µM) | -0.154 | 116% (inactive)
6 | CC/C(=C(\c1ccccc1)c1ccc(OCCN(C)C)cc1)c1ccccc1 [tamoxifen] (0.833333 µM) | 0.135 | 95.5% (inactive)
7 | CC(C)(C)c1cc(C=C(C#N)C#N)cc(Br)c1O (10 µM) | 0.14 | 108% (inactive)
8 | Cc1cc(O)c(C(=O)N[C@@H](C(=O)N[C@@H]2C(=O)N3C(C(=O)O)=C(CSc4nnnn4C)CS[C@H]23)c2ccc(O)cc2)cn1 [cefpiramide] (10 µM) | 0.00194 | 106% (inactive)
9 | Cn1cc(C(F)(F)F)nc1-c1ccc(OCC(O)CNCCOc2ccc(O)c(C(N)=O)c2)cc1 (centres undefined) (10 µM) | -0.123 | 112% (inactive)
10 | COc1cc2c(cc1OCCCN1CCCC1)N=C(N)C21CCC1 (10 µM) | 0.0229 | 106% (inactive)
11 | CCCC(=O)OCOC(=O)C1=C(C)NC(C)=C(C(=O)OC)C1c1cccc(Cl)c1Cl (centres undefined) [cleviprex] (10 µM) | 0.0656 | 102% (inactive)
12 | CNC(=O)c1cccc2cc(Oc3ccnc4cc(OCC5(N)CC5)c(OC)cc34)ccc12 [lucitanib] (10 µM) | 0.0362 | 104% (inactive)
13 | O=C(Nc1nc2ccc(NC(=O)C34CC5CC(CC(C5)C3)C4)cc2s1)c1ccccc1 (0.833333 µM) | -0.0802 | 105% (inactive)
14 | Cn1cnnc1Sc1c([N+](=O)[O-])ncn1C (10 µM) | 0.299 | 87% (inactive)
15 | COc1ccc2cc(OCC3(C(=O)O)CN(C(=O)c4ccc(F)cc4)C3)ccc2c1 (10 µM) | 0.0418 | 110% (inactive)
16 | O=C(NO)c1ccc(O)c(O)c1 [didox] (10 µM) | 0.0981 | 96% (inactive)
17 | O=S(=O)(O)c1ccc2[nH]c(-c3ccccc3)nc2c1 [phenylbenzimidazole-sulfonic-acid] (10 µM) | 0.087 | 104% (inactive)
18 | Nc1ncnc2c1ncn2[C@H]1CC[C@@H](CO)O1 [dideoxyadenosine] (10 µM) | 0.103 | 99% (inactive)
19 | CN1CCN(CCc2ccc(Cl)c(Cl)c2)CC1 (10 µM) | 0.156 | 94% (inactive)
20 | CC(=O)N(CC(O)CO)c1c(I)c(C(=O)NCC(O)CO)c(I)c(C(=O)NCC(O)CO)c1I (centres undefined) [iohexol] (10 µM) | 0.142 | 104% (inactive)
21 | Cn1c(=O)c2c(ncn2CC(=O)Nc2ccc(-c3ccccc3)nn2)n(C)c1=O (10 µM) | 0.382 | 80.5% (inactive)

Row | Compound | morphology score [1] | SARS-CoV-2 infection rate [2]
22 | CCCN(CCC)S(=O)(=O)c1ccc(C(=O)O)cc1 [probenecid] (10 µM) | -0.0854 | 106% (inactive)
23 | Nc1ncnc2c1ncn2CCOCP(=O)(O)O [adefovir] (10 µM) | -0.0616 | 110% (inactive)
24 | CCn1c(-c2nonc2N)nc2cnc(Oc3cccc(NC(=O)c4ccc(OCCN5CCOCC5)cc4)c3)cc21 (10 µM) | 0.306 | 97% (inactive)
25 | N[C@@H](C(=O)O)c1nn[nH]n1 (racemic) [tetrazol-5-yl-glycine-(RS)] (10 µM) | 0.03 | 98% (inactive)
26 | c1cnc(NCc2ccc(CNc3ncccn3)cc2)nc1 (10 µM) | 0.18 | 112% (inactive)
27 | CCc1nn(CCCN2CCN(c3cccc(Cl)c3)CC2)c(=O)n1CCOc1ccccc1 [nefazodone] (10 µM) | 0.0652 | 106% (inactive)
28 | CC(C)NCC(O)COc1ccc(COCCOC(C)C)cc1 (centres undefined) [bisoprolol] (10 µM) | -0.0255 | 106% (inactive)
29 | Cc1c(-c2ccc(O)cc2)n(Cc2ccc(OCCN3CCCCCC3)cc2)c2ccc(O)cc12 [bazedoxifene] (0.833333 µM) | 0.201 | 101% (inactive)
30 | COc1ccc(/C=C2\CCCN=C2c2cccnc2)c(OC)c1 (10 µM) | 0.517 | 87% (inactive)
31 | CN1CCN(c2ccc3ccccc3n2)CC1 [N-methylquipazine] (10 µM) | 0.139 | 100% (inactive)
32 | CN[C@H](CC(C)C)C(=O)N[C@H]1C(=O)N[C@@H](CC(N)=O)C(=O)N[C@H]2C(=O)N[C@H]3C(=O)N[C@H](C(=O)N[C@H](C(=O)O)c4cc(O)cc(O)c4-c4cc3ccc4O)[C@H](O)c3ccc(c(Cl)c3)Oc3cc2cc(c3O[C@@H]2O[C@H](CO)[C@@H](O)[C@H](O)[C@H]2O[C@H]2C[C@](C)(N)[C@H](O)[C@H](C)O2)Oc2ccc(cc2Cl)[C@H]1O (10 µM) | 0.0907 | 104% (inactive)
33 | CC(C)(C)NCC(O)c1cc(O)cc(O)c1 (centres undefined) (10 µM) | 0.0272 | 113% (inactive)
34 | CN1CCC(Nc2ncc3ncnc(Nc4ccc(F)c(Cl)c4)c3n2)CC1 (10 µM) | 0.0447 | 114% (inactive)
35 | O=C(Nc1cccc(Cl)c1)Nc1ncc(CCNc2ncnc3ccsc23)s1 (10 µM) | 0.393 | 80% (inactive)
36 | CCCOC(C(=O)OC1CCN(C)CC1)(c1ccccc1)c1ccccc1 [propiverine] (10 µM) | 0.677 | 41% (active)
37 | O=C(c1ccc(C(=O)N2CCC(N3CCCC3)CC2)c(Nc2ccccc2)c1)N1CCC(N2CCCC2)CC1 (10 µM) | -0.0106 | 114% (inactive)
38 | CN1C(=O)CN=C(c2ccccc2)c2cc(Cl)ccc21 [diazepam] (10 µM) | 0.0883 | 108% (inactive)
39 | C[C@@]1(O)[C@H](O)[C@@H](CO)O[C@H]1n1ccc(N)nc1=O (10 µM) | 0.0553 | 103% (inactive)
40 | COC(=O)N1CCN(Cc2cccc(NC(=O)Nc3ccc(C)nc3)c2F)CC1 [omecamtiv-mecarbil] (10 µM) | 0.272 | 99% (inactive)
41 | O=C1CC[C@@](c2ccccc2)(C2CCN(Cc3ccc(I)cc3)CC2)C(=O)N1 [iododexetimide] (10 µM) | -0.0136 | 100% (inactive)
42 | OC(c1ccccc1)(c1ccccc1)C1CCNCC1 [azacyclonol] (10 µM) | -0.109 | 110% (inactive)

Row | Compound | morphology score [1] | SARS-CoV-2 infection rate [2]
43 | Nc1nc2[nH]cc(CCc3ccc(C(=O)N[C@@H](CCC(=O)O)C(=O)O)cc3)c2c(=O)[nH]1 [pemetrexed] (10 µM) | -0.15 | 121% (inactive)
44 | CN1C(=O)CC(C)(c2ccccc2)C1=O (centres undefined) [methsuximide] (10 µM) | 0.0784 | 110% (inactive)
45 | c1ccc2c(CC3=NCCN3)cccc2c1 [naphazoline] (10 µM) | 0.146 | 99% (inactive)
46 | COc1cc2c(N3CCN(C(=O)Nc4ccc(OC(C)C)cc4)CC3)ncnc2cc1OCCCN1CCCCC1 [tandutinib] (10 µM) | -0.0843 | 95.5% (inactive)
47 | NCCc1ccc(O)c(O)c1 [dopamine] (10 µM) | -0.112 | 100% (inactive)
48 | CC(=O)O[C@]1(C(C)=O)CC[C@H]2[C@@H]3C[C@H](C)C4=CC(=O)C=C[C@]4(C)[C@@]3(F)[C@@H](O)C[C@@]21C [fluorometholone-acetate] (10 µM) | 0.0758 | 105% (inactive)
49 | C#Cc1cccc(Nc2ncnc3cc(OCCOC)c(OCCOC)cc23)c1 [erlotinib] (10 µM) | -0.159 | 116% (inactive)
50 | CCc1cccc(CC)c1NC(=O)c1nn(C)c2c1CCc1cnc(Nc3ccc(C(=O)NC4CCN(C)CC4)cc3OC(F)(F)F)nc1-2 (10 µM) | -0.0668 | 111% (inactive)
51 | Nc1ncnc2c1ncn2[C@@H]1O[C@H](CO)C[C@H]1O [cordycepin] (10 µM) | -0.1 | 112% (inactive)
52 | CC1(C)CC(Oc2ccc(-c3ccc(-c4cn[nH]c4)cc3O)nn2)CC(C)(C)N1 (10 µM) | -0.373 | 120% (inactive)
53 | C[C@@H]1C[C@H]2[C@@H]3C[C@H](F)C4=CC(=O)C=C[C@]4(C)[C@@]3(Cl)[C@@H](O)C[C@]2(C)[C@H]1C(=O)COC(=O)C(C)(C)C [clocortolone-pivalate] (10 µM) | 0.067 | 98% (inactive)
54 | N#Cc1ccc(N2CCN(C(=O)COc3ccc4[nH]cc(CCN)c4c3)CC2)cc1 [donitriptan] (10 µM) | -0.0047 | 100% (inactive)
55 | CC(=O)OCC1=C(C(=O)O)N2C(=O)[C@@H](NC(=O)Cc3cccs3)[C@H]2SC1 [cephalothin] (10 µM) | -0.0126 | 102% (inactive)
56 | O=C(O)[C@@H]1C[C@@H](O)CN1 [L-hydroxyproline] (10 µM) | 0.203 | 101% (inactive)
57 | N[C@H](C(=O)O)[C@H](O)c1ccc(O)c(O)c1 [droxidopa] (10 µM) | -0.0971 | 122% (inactive)
58 | CCOC(=O)c1ncc2[nH]c3ccc(OCc4ccccc4)cc3c2c1COC (10 µM) | -0.0675 | 97.5% (inactive)
59 | Oc1ccc(-c2nc3cc(O)cc(Br)c3o2)cc1 (10 µM) | 0.128 | 94.5% (inactive)
60 | OC(CN1CCN(c2cccc(Cl)c2)CC1)C(c1ccccc1)c1ccccc1 (centres undefined) (10 µM) | -0.0067 | 96.5% (inactive)
61 | O=c1[nH]c(=O)c2ccccc2o1 [carsalam] (10 µM) | 0.265 | 85% (inactive)
62 | C(=C\c1ccccc1)/CN1CCN(CCOC(c2ccccc2)c2ccccc2)CC1 (10 µM) | 0.33 | 82.5% (inactive)
